# Assay results from PubChem BioAssay (NCATS).
# Results filed as inconclusive are left out. Values without a mark were called inactive. The call rests on the fitted dose curve; in most records, active means well fitted curve in the direction sought with a large enough effect; inconclusive means small, poorly fitted or top-dose-only effect, or another doubt; inactive means no such curve, though single readings can be large or run the other way.
# Biological target: Calcium and integrin-binding protein 1 (Homo sapiens) (UniProt Q99828)
# Sequence (Q99828 whole entry, looked up): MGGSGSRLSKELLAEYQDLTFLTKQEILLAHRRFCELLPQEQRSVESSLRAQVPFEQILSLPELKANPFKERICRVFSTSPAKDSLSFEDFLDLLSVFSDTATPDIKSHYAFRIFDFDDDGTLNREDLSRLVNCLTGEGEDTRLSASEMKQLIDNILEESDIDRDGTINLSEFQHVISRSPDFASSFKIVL
# Experiment: Validation qHTS for Identification of Calcium Integrin Binding protein 1 (CIB1) Competitor (AID 1508618)
# Conditions: CIB1-GST / FITC-alphaIIb peptide fluorescence polarization; series mostly up to 114 µM; activity change, negative = inhibition: at the top concentration
# Description: Assay Provider: Ulhas P. Naik, PhD
# Sidney Kimmel Medical College
# Thomas Jefferson University, Philadelphia, PA
# Primary function of platelets is to maintain hemostasis. At the site of vascular injury, platelets adhere to adhesive proteins such as collagen and von Willebrand factor. Adherent platelets are activated and generate soluble platelet agonists such as thrombin, ADP and thromboxane A2. Following exposure of circulating platelets to these agonists, results in platelet shape change, granule secretion and activation of platelet integrin alphaIIb-beta3. Ligand binding to activated integrin alphaIIb-beta3 triggers outside-in signaling, leading to platelet aggregation, stabilization of platelet plug, and clot retraction. Upon atherosclerotic plaque rupture also causes platelet plug formation, which underlies a number of cardiovascular diseases such as myocardial infraction and stroke. A number of anti-platelet drugs such as aspirin, clopidogrel, prasugrel, vorapaxar, and eptifibatide are currently available to prevent the thrombotic complications. However, these anti-platelet agents have several limitations including inherent variability in individual responses, developing resistance, and serious bleeding side effects. For these reasons they are not suitable for long-term protection. Based on the experiences with current anti-platelet drugs, it appears that the most useful therapeutic approach is to intersect the secondary responses such as integrin outside-in signaling or recruitment of platelets by TxA2 and secreted ADP. Compounds, which can largely preserve the primary hemostatic function of platelets but inhibit secondary response will be most desired therapeutic agents for treatment of cardiovascular disease.
# CIB1 is a calcium integrin binding protein, which specifically interact with the alphaIIb subunit of integrin alphaIIb-beta3. Binding of CIB1 to alphaIIb regulates the outside-in signaling in platelets, which is needed for thrombus stabilization and thrombus growth. […] Therefore, we propose that discovery of a small molecule that can prevent the association of CIB1 and alphaIIb-beta3 will be a potential anti-platelet agent that can block the thrombus formation without undue effect on hemostasis.
# To develop fluorescence polarization (FP) assay using fluorescently labeled alphaIIb peptide and CIB1 protein. Using FP assay characterize the binding affinity, competitive inhibition, and acceptable Z factor (0.5 to1) in order to perform the HTS to identify small molecule compound that can prevent CIB1 binding to platelet integrin alphaIIbbeta3. This assay is screened against the NCATS LOPAC library to validate the amenability of the assay to qHTS.
# [1] Naik MU, Nigam A, Manrai P, et al. CIB1 deficiency results in impaired thrombosis: the potential role of CIB1 in outside-in signaling through integrin alpha IIb beta 3. J Thromb Haemost. 2009;7(11):1906-1914. doi:10.1111/j.1538-7836.2009.03581.
# SEQUENCE No. (1, 2, 3, etc.); […] (e.g., Cells, Incubation, Reagent, etc.); VALUE and DESCRIPTION.
# 1; Reagent; 3 uL; Protein or buffer (4/3x)
# 2; Compound; 46 nL; Control inhibitor / compound library
# 3; Time; 15 min; Room temperature incubation
# 4; Reagent; 1 uL; Fluorescent labeled peptide (4x)
# 5; Time; 1000 rpm; Centrifuge
# 6; Time; 15 min; Room temperature incubation
# 7; Detection; Ex 480/ Em 540; ViewLux Fluorescence Read
# NOTES (numbers refer to sequence above)
# 1; Protein Mixture: C1B1-GST (final concentrations of 1 uM). Buffer composition: 5 mM HEPES pH 7.4, 125 mM NaCl, 5 mM CaCl2, 0.01% Tween20.
# 2; Control Inhibitor: unlabeled peptide (final concentration range 17.4 nM to 572 uM). Compound Library final concentration range 18.3 nM to 114 uM.
# 3; Room temperature incubation.
# 4; Fluorescent Labeled Peptide: FITC-aIIb (final concentration of 100 nM). Sequence of alphaIIb peptide: Acetyl-[…]-FITC (purity is 95.83%).
# 6; Room temperature incubation.
# […]
# On the % scale 0 is the no-effect control and ±100 the full control effect.
row,Structure (SMILES),"activity change, negative = inhibition [%]"
1,Cc1ccc([N+](=O)[O-])cc1S(=O)(=O)N(C)C,2.38
2,c1ccc2nc(C3=NCCN3)ccc2c1,3.94
3,O=C(O)/C=C/c1ccc(O)c(O)c1,8.34
4,COc1cc(N)c(Cl)cc1C(=O)OCCN1CCCCC1,8.05
5,O=C(O)Cc1ccc(O)c(O)c1,-1.14
6,O=c1cc(-c2ccccc2)[nH]c2nc(Cl)ccc12,21
7,Cn1c(=O)[nH]c2ncn(C)c2c1=O,14.4
8,N[C@H](C(=O)O)[C@H]1C[C@@H]1C(=O)O,8.24
9,O=C1Nc2ccc(I)cc2/C1=C/c1cc(Br)c(O)c(Br)c1,112
10,NC(N)=[N+]1CCc2ccccc2C1,1.01
11,O=[N+]([O-])c1cccc2cn[nH]c12,11.4
12,S=C(S)N1CCCC1,2.09
13,CCSC(=N)N,-6.08
14,Cc1nc(N=Nc2ccc(C(=O)O)cc2)c(COP(=O)(O)O)c(C=O)c1O,-1.85
15,C#CC(N)CCC(=O)O (stereo not given),9.72
16,COc1cc(/C=C(\C#N)C(=O)c2ccc(O)c(O)c2)cc(I)c1O,220
17,Cc1nc2c(OCc3ccccc3)cccn2c1CC#N,6.41
18,N[C@@H](Cc1ccc(F)cc1)C(=O)O,7.89
19,c1ccc2c(c1)CC(N1CCN(c3cccc4c3OCCO4)CC1)C2,8.38
20,CNCCNS(=O)(=O)c1cccc2cnccc12,6.05

row,Structure (SMILES),"activity change, negative = inhibition [%]"
1,NCC(O)C1CCCCCCC1 (stereo not given),4.06
2,CC(N)(C(=O)O)c1ccc(C(=O)O)cc1 (stereo not given),6.25
3,Nc1nc2c(cnn2CCc2ccccc2)c2nc(-c3ccco3)nn12,5
4,Cc1cccc(C)c1OCC(N)C(C)C (stereo not given),7.05
5,CCCCCCCC/C=C\CCCCCCCC(=O)NCCc1ccc(O)c(O)c1,7.14
6,C[C@H](NC(=O)/C(C#N)=C/c1ccc(O)c(O)c1)c1ccccc1,-10.5
7,CC1=C(C(=O)O)N2C(=O)[C@@H](NC(=O)C(N)C3=CCC=CC3)[C@H]2SC1 (stereo not given in full),10.4
8,Oc1cc2c(cc1O)C(c1ccccc1)CNCC2 (stereo not given),7.97
9,C#CCn1c(=O)c2c(ncn2C)n(C)c1=O,5.9
10,COC(=O)C(N)Cc1ccc(Cl)cc1 (stereo not given),-2.16
11,O=C(O)C1CCCNC1 (stereo not given),3.13
12,Cn1c(=O)c2[nH]c(C3CCCC3)nc2n(C)c1=O,-0.607
13,Cn1cc(C(=O)OCC2CCN(CCNS(C)(=O)=O)CC2)c2ccccc21,5.95
14,c1ccc(C(NCc2cccnc2)(c2ccccc2)c2ccccc2)cc1,-2.24
15,CC(C)NCC(O)COc1ccc(CC(N)=O)cc1 (stereo not given),10.1
16,C=CCN1CCc2cc(O)c(O)cc2C(c2ccccc2)C1 (stereo not given),6.67
17,CCCCCCCCCCC(C)(C)C(=O)Nc1c(OC)cc(OC)cc1OC,6.96
18,COc1ccccc1N1CCN(CCCCN2C(=O)c3ccccc3C2=O)CC1,5.93
19,COc1cc(CNC(=O)CCCCCCC(C)C)ccc1O,2.59
20,CNCCc1cnc(CCC(c2ccccc2)c2ccccc2)[nH]1,2.59
